Bioassay records from PubChem.
This is a sample that favours compounds with a hit; in the whole collection about 21% have one here.
Pf growth 48h – P. falciparum growth inhibition at 48 hours (one generation). P. falciparum luciferase growth in erythrocytes, 48 h. Potency, µM (doses to about 28.7 µM), inactives show at the highest dose activity change, negative = inhibition, usual class: inhibitors. hit rate 5.9% among 310,000. AID 504832; note: potency is the fitted concentration of half-maximal effect; % is set by controls: 0 for no effect and ±100 for the full control effect
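Compounds are pin-transferred into medium, infected erythrocytes (2% hematocrit, 0.1% parasitemia final) are added, and plates sit one parasite generation at 37 C in 5% CO2. Detection reagent is then added and luminescence measured.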
Shiga inhibitor – blocks Shiga toxin action in Vero cells; hit rate 9.2% among 290,000; AID 2315; inhibition, % at 38.7 µM; Vero cells, Shiga toxin protein synthesis inhibition reporter; in the data active = inhibition mostly above about 28%, no sharp cut-off; inactive = mostly below about 43%; note: 0% is about no effect
Pf growth 96h – P. falciparum growth inhibition at 96 hours; P. falciparum luciferase reporter growth, 96 h; Potency, µM (top dose mostly 28.7 µM), for inactives: top-dose activity change, negative = inhibition, actives largely listed as inhibitors; hit rate 6.9% among 320,000; AID 504834; note: potency is the fitted concentration of half-maximal effect; % is set by controls: 0 for no effect and ±100 for the full control effect
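Two parasite generations (96 h, 37 C, 5% CO2) of compound exposure in infected erythrocytes (0.05% parasitemia, 2% hematocrit). Luciferase-reporter P. falciparum; decreased luminescence indicates inhibited growth, aimed at apicoplast-acting delayed death.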
NS1 inh – inhibitors of influenza NS1 protein function | Potency, µM (top dose mostly 46.1 µM), for the others: at the top dose activity, positive = more growth | hit rate 0.4% among 270,000 | AID 2326; calls by dose curve; note: potency is the fitted concentration of half-maximal effect; actives are rising curves; nearly all actives have a fitted effect of over 50% in size
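In this qHTS, NS1 from influenza A is expressed in budding yeast, where it slows growth. Cells are switched from glucose to 2% galactose medium (pH 6.0, -URA), treated with compound, and growth recovery is read at OD600.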
SARS PLP yeast – blocks SARS-CoV papain-like protease in a yeast assay | hit rate 0.19% among 330,000 | S. cerevisiae expressing SARS-CoV PLpro, growth rescue | Potency, µM (doses to about 32.9 µM), inactives show top-dose activity, positive = growth rescue, usual class: activators; calls by dose curve; note: potency is the fitted concentration of half-maximal effect; 0% is about no effect; nearly all actives have a fitted effect of over 55% in size
CHX counter – counter-screen for Shiga toxin inhibitors: cycloheximide protein synthesis inhibition | cell reporter, cycloheximide protein synthesis inhibition counterscreen | max response, % | hit rate 12% among 300,000; in the data active = max response mostly above about 13%, no sharp cut-off; inactive = mostly below about 14%; note: read at 38.3 µM for the half of the compounds with a filed dose; 0% is about no effect
Numbers without * were called inactive; ? = inconclusive; / = no result shown; + = active, no number; ! = a repeat was not active. Unless noted, calls come from the whole dose curve; as a rule, active = well fitted inhibition curve with a large enough effect; inconclusive = small, poorly fitted or top-dose-only effect, or another doubt; inactive = no such curve, though single readings can be large or run the other way.

SMILES	Pf growth 48h	Shiga inhibitor	Pf growth 96h	NS1 inh	SARS PLP yeast	CHX counter
Cc1cc(C)n(/N=C/c2ccc(C(C)C)cc2)c(=O)c1C#N	1.9µM*	12	?	-35%	-7%	20
CCn1cc(CNC(=S)Nc2cccc(Cl)c2C)cn1	7%	-9	21%	2%	0%	-3
CN(C)C(=O)C(CCN1CCC(O)(c2ccc(Cl)cc2)CC1)(c1ccccc1)c1ccccc1	2.9µM*	-17	2.9µM*!	-2%	-1%	-5
Cc1ccc(C(=O)NC(=S)NCc2ccco2)cc1	53%	46	?	/	15%	35*
CC(C)(C)c1ccccc1NC(=S)NC1CCCCC1	?	15	9.3µM*	/	?	-3
CC1(C)NC(=O)N(CC(=O)OCC(=O)Nc2cc(S(=O)(=O)N3CCCCC3)ccc2Cl)C1=O	-23%	-9	?	-1%	0%	-3
Cc1c(OC(C)C(=O)NCc2ccncc2)ccc2c3c(c(=O)oc12)CCC3 (stereo not drawn)	?	-10	9.3µM*	-18%	-7%	-6
Cc1ccccc1OCCn1c(=O)oc2ccccc21	?	9	-20%	-39%	-1%	-3
CN(C(=O)c1cccs1)c1ccc(OCC(=O)N2CCC(C(N)=O)CC2)cc1	16%	-9	6%	/	-2%	-1
O=C(NCc1cccs1)c1ccc([N+](=O)[O-])cc1	12%	-12	?	7%	-12%	10
CCC(Oc1ccccc1)C(=O)Nc1cc(C(F)(F)F)ccc1N1CCOCC1 (stereo not drawn)	1.7µM*	/	1.5µM*	/	0%	/
Cc1ccc(-n2c(C)cc(/C=C3\NC(=O)NC3=O)c2C)c(C)c1	13µM*	1	13µM*	-2%	-4%	13
CCN(CC)CCOc1ccccc1C(C)=O	12%	13	10%	-7%	3%	-3
CCOc1ccc(CC(=N)C2=C(O)CC(C)(C)CC2=O)cc1OCC	1%	-3	?	-1%	18%	-4
Cc1ccccc1CC(=O)N1CCCC1	-14%	-10	?	?	-1%	-7
Nc1nonc1C(=O)N/N=C/c1ccc(-c2cccc([N+](=O)[O-])c2)o1	/	-5	0%	-5%	1%	-6
Cc1ccc2sc(-c3ccc(NC(=O)CCN4C(=O)c5ccccc5C4=O)cc3)nc2c1	137%	85*	9.3µM*	4%	-2%	50*
CCCCC1C(C#N)=C(C)NC2=C1C(=O)CC(C)(C)C2 (stereo not drawn)	-19%	-21	/	3%	-5%	-5
C=CCc1cccc(CNc2c(C)n(C)n(-c3ccccc3)c2=O)c1O	10µM*	-11	66%	8%	-10%	1
O=C(NCC1CCCO1)c1cc2c(=O)[nH]c3ccccc3c2s1 (stereo not drawn)	1%	16	-11%	/	-3%	3
N#Cc1nc(-c2ccc(Cl)cc2)oc1NCc1ccco1	26%	91*	/	-15%	2%	28*
Cc1cc(C(=O)Nc2cccc3ccccc23)c(C)o1	4%	30	?	-6%	0%	25*
CCN1CCN(CCCNC(=O)c2ccc3c(c2)N(Cc2ccc(C)cc2)CCS3)CC1	17µM*	-4	?	-3%	10%	-6
CN(C)c1ccc(C2CC(c3ccccc3)=Nc3nc(-c4ccccc4)cn32)cc1 (stereo not drawn)	8.3µM*	12	5.2µM*	22%	-6%	31*
COc1ccc(N=C(N)SCc2ccccn2)cc1	-15%	46*	?	15%	-7%	31*
COc1cccc2cc(C(=O)N3CCN(c4ccccn4)CC3)c(=O)oc12	18%	35	/	8%	6%	32*
CCOC(=O)c1c(C)[nH]c(C(=O)N/N=C/c2cccc(OC)c2)c1C	-7%	+	-25%	5%	0%	15*
CNC(=O)c1c(NC(=O)CCS(=O)(=O)c2ccc(C)cc2)sc2c1CCN(C(=O)OC)C2	?	/	?	/	1%	/
O=C1CCCc2[nH]c(-c3ccccc3)nc21	51%	59*	?	0%	-1%	37*
CCOP(=O)(OCC)c1nc(-c2cccc3ccccc23)oc1NCc1ccccc1	?	-5	?	-17%	-6%	-2
